Measured values published in PubChem BioAssay AID2783 (National Center for Advancing Translational Sciences (NCATS), 2010).
Records with an inconclusive call do not appear. Activity calls are given as the source filed them. Calls come from the whole dose curve; as a rule, active = well fitted inhibition curve with a large enough effect in the polarisation, with a control signal flat (not every such curve was filed as active); inconclusive = small, poorly fitted or top-dose-only effect, or effect the other way, or a change in a side signal; inactive = no such curve, though single readings can be large or run the other way; the % refers to the polarisation.

Each molecule was assayed against Menin (Homo sapiens) (UniProt O00255) (assay: Confirmation of Inhibitors Targeting the Menin-MLL Interaction in MLL Related Leukemias: Competition With Fluorescein Labeled MLL-derived Peptide). Details: Fluorescence polarization, fluorescein-MLL peptide displacement from menin; series mostly up to 100 µM; activity change, negative = inhibition: at the top concentration.
Sequence of Menin (Homo sapiens) (O00255 whole entry, looked up): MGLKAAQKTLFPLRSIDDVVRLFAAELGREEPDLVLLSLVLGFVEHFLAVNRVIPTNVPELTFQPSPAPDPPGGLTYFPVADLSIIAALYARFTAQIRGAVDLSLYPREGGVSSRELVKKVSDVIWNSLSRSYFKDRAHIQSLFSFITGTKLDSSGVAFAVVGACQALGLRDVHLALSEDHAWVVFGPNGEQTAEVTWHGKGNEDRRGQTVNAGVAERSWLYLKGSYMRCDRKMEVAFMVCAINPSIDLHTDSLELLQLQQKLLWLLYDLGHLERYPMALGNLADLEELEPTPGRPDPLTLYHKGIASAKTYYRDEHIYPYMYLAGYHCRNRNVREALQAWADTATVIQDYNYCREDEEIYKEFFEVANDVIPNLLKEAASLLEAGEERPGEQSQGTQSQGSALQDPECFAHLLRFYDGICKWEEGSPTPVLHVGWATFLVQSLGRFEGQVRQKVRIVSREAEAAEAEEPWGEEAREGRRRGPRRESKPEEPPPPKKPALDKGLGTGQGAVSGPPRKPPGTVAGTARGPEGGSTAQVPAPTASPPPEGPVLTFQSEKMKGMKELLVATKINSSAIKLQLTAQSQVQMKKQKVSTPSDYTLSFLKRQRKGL
% is set by controls: 0 for no effect and ±100 for the full control effect.

Row | SMILES | activity change, negative = inhibition
1 | COc1ccccc1N(CC1CO1)S(=O)(=O)c1ccccc1 (centres undefined) | -17.6% (inactive)
2 | O=S(=O)(c1ccc(-c2csc(Nc3ccc(Br)cc3)n2)cc1)N1CCCC1 | 1.46% [at 288 µM] (inactive)
3 | COc1ccc(S(=O)(=O)Nc2cc(SCC(=O)O)c(O)c3ccccc23)cc1 | 0.163% [at 288 µM] (inactive)
4 | CCC(=O)NC(=S)Nc1ccc(NC(=S)NC(=O)c2ccc(C)cc2)cc1 | -10.6% (inactive)
5 | COC(=O)Cc1c(C)nc2nc(-c3ccc(OC)cc3)[nH]n2c1=O | -3.09% [at 288 µM] (inactive)
6 | O=C(NNCS(=O)(=O)O)c1ccncc1 | -5.26% (inactive)
7 | O=C(Cn1nc(-c2ccccc2)ccc1=O)N1CCCCC1 | 2.68% [at 288 µM] (inactive)
8 | Cn1c(=O)n(C)c2cc3[nH]cnc3cc21 | 3.61% (inactive)
9 | COc1ccc(CN2CCC(Cc3ccccc3)CC2)c(C)c1C | -1.64% (inactive)
10 | O=C(NC1CCN(c2ncccn2)CC1)c1c(F)cccc1F | -2.68% [at 288 µM] (inactive)
11 | CC1CN(c2c3c(nc4ncnn24)CCCC3)CC(C)O1 (centres undefined) | -1.31% (inactive)
12 | O=c1oc2c(O)c(O)cc3c(=O)oc4c(O)c(O)cc1c4c23 | -10.6% (inactive)
13 | COc1cccc(OC)c1NC(=O)CN1CCN(C)CC1 | -13.1% (inactive)
14 | O=C(NCC1CCCO1)c1ccc(OC2CCN(C(=O)C3CC3)CC2)cc1 (centres undefined) | 2.79% (inactive)
